# Tested on: PPARg:RXRa DBDmut IVT, anti-RXR (DBD mutation: RXRa K156A/R161A, NR concentration 270 nM, RXRa partner concentration 90 nM)
# Assay: PBM binding z-score (relative to random genomic background probes); higher = stronger binding; sequences stand for … in GC…GCGATTGACAGCGTAGAATGAAGG
# Summary of the method: (§1)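 Scanned fluorescence from custom Agilent 4×180K protein-binding microarrays was regression-normalized. Binding z-scores use random background probes as reference. Ligand-free nuclear receptor dimers were incubated on the arrays for 1 h and detected with antibodies against each partner (one per run).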
row,Sequence,PBM binding z-score
1,CAAACTAGGTCAAGGGGTCAAAGTCCGCTTCCCG,8.13
2,ATCGAAAGGTCGTGAGGTGAGTACACAGAAAGGC,0.432
3,CGAACTAGTTCAAGGACAGTGAATCTCCGCACGC,0.894
4,CCTGCTAGTTCAATGGTCAGCTAAAGCAGCTCGC,0.00571
5,ATATGTAGGTTAGCGGGGGTCATTCAGACTAGGC,7.07
6,CGTCCAAGGTCAGCAGGTGAGTGAAAGCGACGTG,2.8
7,TAGCCTCGGTCATTGGGCCAGTATAGTACGCATC,0.608
8,GCTAGTTGGTCAGTAAATGGTCACACACCGGTCG,0.302
9,AGACAAAGTTCAGGACGAGGTAACGTAAAGCACG,-0.362
10,CGCACTAGGTCATTGACAGGACAGTGAATAGTAA,8.05
11,ATGGAAAGGTCGTGAGGTGAGTATACAGAAAGGC,0.309
12,ATATCTAGGTAAAAGTTCAGTGAATCCCGAGGAT,6
13,CCTACTGGGCCGAGGTCATTGATCAGTCAAAGCA,1.55
14,TTACCAAAGTGAAAGGTCGTTGATGCACGCCTTG,-0.147
15,CCTAGTAGGTTATGGGGCATTCAGGCAACGGTGA,4.52
16,AGTCAAAGTTCATCTGGGTAACGTAAGATATGCT,1.05
17,TCTTGTAGATCAAAGGTCAAGAAAGCCGAAGCCT,2.63

# Tested on: PPARg:RXRa IVT, anti-PPARg (NR concentration 270 nM, RXRa partner concentration 90 nM)
# Assay: as above
# Summary of the method: as §1
row,Sequence,PBM binding z-score
1,CCTAGTTGGTCAAGGTCACGCACGCTATAGGTAC,3.78
2,GATACAGGGTCATCTAGAGGCCAGAGTATGGAAA,3.6
3,AGTCAAAGTTCACTAGGTTACGTAAGATTCAGCT,5.6
4,CCAGACAGGTGAAAGGTAACTCACTCTGGTACGC,3.27
5,ATCTCTAGGTGAAAGTTCAGTGAATCCCGAGGAT,6.32
6,CAAACTAGGTCAAGGTCAAATTCGGTTTGTGCCA,8.78
7,CAAACTAGGTCACGAAAGGTCAAAATCGAATGAC,8.77
8,CCTACTGGGCCAAGGTCATTGACCAGTCAAAGCA,4.84
9,TTAACAAGGTGAAAGGTCGTTGATGCACGCCTTG,5.57
10,CCTGCTCGGTCAATGGTCAGCTAAAGCAGCTCGC,0.0131
11,CGTCAAAGTTCAAGGTAATGTAACAGAAAGCAGC,2.03
12,CAAACTAGGTCAAAGGTCAAAGACGAGCCAACCA,9.63
13,CCTACTGGGCCATTGAGAGGTCATTGATCATATG,3.95
14,CCTGCTAGTTCATGGTCAGCTAATCTACAGTATG,-0.0239
15,TCTAGTTCGTCACGGAGGTCACACACGACGGGTA,2.15
16,AGAATGAGGTTAGCAAAGATCAGGGAAACGCTTG,1.55
17,TAGCCTAGGTCATTCAGGGGCTAGTATAGAAAGC,2.56
18,ACTCGGAGGACAAAGGTAAGAGCTACGCCAGTGA,-0.0365
19,TCATATAGGTAATCAGGTGAAAGTCCGTAAGTTA,5.17
20,CCTACTGGGCCAAAGGTCATTGACTCCAATGCTC,7.13

row,Sequence,PBM binding z-score
1,AAATGTAGGTTAAGGGTCATTCAGGTTGGTTCGC,8.07
2,GGAACTAGGGCAAAGTTGATAGCATCTGTCGACG,7.8
3,CAAACTAGGTCAAGGGGTCAAAGTCCGCTTCCCG,8.72
4,ATCGAAAGGTCGTGAGGTGAGTACACAGAAAGGC,2.33
5,CGAACTAGTTCAAGGACAGTGAATCTCCGCACGC,-0.296
6,CCTGCTAGTTCAATGGTCAGCTAAAGCAGCTCGC,-0.344
7,ATATGTAGGTTAGCGGGGGTCATTCAGACTAGGC,6.87
8,CGTCCAAGGTCAGCAGGTGAGTGAAAGCGACGTG,3
9,TAGCCTCGGTCATTGGGCCAGTATAGTACGCATC,1.16
10,GCTAGTTGGTCAGTAAATGGTCACACACCGGTCG,0.493
11,AGACAAAGTTCAGGACGAGGTAACGTAAAGCACG,0.619
12,CGCACTAGGTCATTGACAGGACAGTGAATAGTAA,8.26
13,ATGGAAAGGTCGTGAGGTGAGTATACAGAAAGGC,2.67
14,ATATCTAGGTAAAAGTTCAGTGAATCCCGAGGAT,6.34
15,CCTACTGGGCCGAGGTCATTGATCAGTCAAAGCA,2.71
16,TTACCAAAGTGAAAGGTCGTTGATGCACGCCTTG,1.43
17,CCTAGTAGGTTATGGGGCATTCAGGCAACGGTGA,5.34
18,AGTCAAAGTTCATCTGGGTAACGTAAGATATGCT,3.77
19,TCTTGTAGATCAAAGGTCAAGAAAGCCGAAGCCT,4.93

# Reference: the supplement of paper PMC6555819
